Experimental data: PubChem BioAssay
Calls of active or inactive are those of the source.

Assays:
[1] = anti-His antibody binders, primary screen, artefact control for SMM control protein annotation, biochemical, small-molecule microarray, 635 nm fluorescence (AID 1128); conditions: anti-His Alexa647 antibody binding, higher = more signal;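 note: score merges feature fluorescence with signal-to-noise for each printed compound spot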
[2] = tested on: Human papillomavirus type 1a E7 protein (residues 1-88); experiment: HPV1a E7 small-molecule binders, primary screen, biochemical, small-molecule microarray, residues 1-88, 635 nm (AID 1129); conditions: small-molecule microarray binding, fluorescence 635 nm; higher = more signal
[3] = molecular target: Focal adhesion kinase 1 (Homo sapiens) (UniProt Q05397); experiment: small-molecule microarray binders of FAK, primary screen, biochemical, 635/667 nm fluorescence, BSA, DTT (AID 1130); conditions: PTK2 binding, 635 nm fluorescence, higher = more signal;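 note: composite of spot emission at 667 nm and signal to noise over triplicate slides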
Focal adhesion kinase 1 (Homo sapiens), sequence (Q05397 whole entry, looked up): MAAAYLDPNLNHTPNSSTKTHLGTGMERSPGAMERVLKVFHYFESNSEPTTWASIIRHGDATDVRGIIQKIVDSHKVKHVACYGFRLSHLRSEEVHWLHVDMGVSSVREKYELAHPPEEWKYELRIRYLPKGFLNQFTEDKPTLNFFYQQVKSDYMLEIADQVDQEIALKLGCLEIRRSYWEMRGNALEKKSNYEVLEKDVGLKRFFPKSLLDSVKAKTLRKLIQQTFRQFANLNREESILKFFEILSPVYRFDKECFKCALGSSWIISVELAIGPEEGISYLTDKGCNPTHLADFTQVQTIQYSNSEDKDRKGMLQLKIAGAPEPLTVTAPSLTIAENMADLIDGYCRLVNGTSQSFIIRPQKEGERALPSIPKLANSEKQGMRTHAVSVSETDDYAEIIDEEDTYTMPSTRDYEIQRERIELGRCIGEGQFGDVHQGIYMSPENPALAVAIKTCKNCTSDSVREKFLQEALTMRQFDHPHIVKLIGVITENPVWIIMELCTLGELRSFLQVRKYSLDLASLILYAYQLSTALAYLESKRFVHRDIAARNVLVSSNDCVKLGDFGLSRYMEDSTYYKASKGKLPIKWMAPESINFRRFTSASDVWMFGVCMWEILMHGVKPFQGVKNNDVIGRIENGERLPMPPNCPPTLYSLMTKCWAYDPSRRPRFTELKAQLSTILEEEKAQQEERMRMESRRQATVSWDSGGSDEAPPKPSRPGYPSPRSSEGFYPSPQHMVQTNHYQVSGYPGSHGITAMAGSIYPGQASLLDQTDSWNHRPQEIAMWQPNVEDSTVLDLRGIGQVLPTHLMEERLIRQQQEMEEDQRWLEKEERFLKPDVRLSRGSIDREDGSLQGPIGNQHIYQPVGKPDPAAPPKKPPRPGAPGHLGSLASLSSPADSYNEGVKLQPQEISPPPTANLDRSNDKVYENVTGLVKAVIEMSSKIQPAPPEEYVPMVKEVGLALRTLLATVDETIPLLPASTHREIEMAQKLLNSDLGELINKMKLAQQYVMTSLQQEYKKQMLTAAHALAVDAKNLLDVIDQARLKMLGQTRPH

[4] = tested on: Fibrinogen (Alexa647-labelled); experiment: fibrinogen binders on compound microarrays, profiling panel, artefact control for SMM control-protein annotation, biochemical, small-molecule microarray, 635/667 nm fluorescence (AID 1131); conditions: fibrinogen-A647 binding fluorescence, higher = more signal;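 note: z-score merges 667 nm fluorescence with per-spot signal-to-noise over triplicate slides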
[5] = molecular target: Follistatin (Homo sapiens) (UniProt P19883); experiment: follistatin binders on small-molecule microarrays, primary screen, biochemical, small-molecule microarray, 635/667 nm fluorescence (AID 1132); conditions: FST binding, 635 nm fluorescence, higher = more signal
Follistatin (Homo sapiens), sequence (P19883 whole entry, looked up): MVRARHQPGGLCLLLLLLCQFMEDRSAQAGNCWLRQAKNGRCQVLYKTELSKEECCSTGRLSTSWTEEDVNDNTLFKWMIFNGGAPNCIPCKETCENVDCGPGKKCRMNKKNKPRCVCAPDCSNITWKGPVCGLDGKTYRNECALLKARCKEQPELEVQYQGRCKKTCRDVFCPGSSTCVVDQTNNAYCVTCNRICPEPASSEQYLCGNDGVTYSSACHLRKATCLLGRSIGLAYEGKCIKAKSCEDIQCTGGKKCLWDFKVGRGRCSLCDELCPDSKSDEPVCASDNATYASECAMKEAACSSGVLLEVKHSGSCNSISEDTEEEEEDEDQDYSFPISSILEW

[6] = molecular target: Fibroblast growth factor 2 (Homo sapiens) (UniProt P09038); experiment: FGF2 binders on small-molecule microarrays, primary screen, biochemical, small-molecule microarray, 635/667 nm fluorescence (AID 1133); conditions: small-molecule microarray binding, FGF2, fluorescence 635/667; higher = more signal
Fibroblast growth factor 2 (Homo sapiens), sequence (P09038 whole entry, looked up): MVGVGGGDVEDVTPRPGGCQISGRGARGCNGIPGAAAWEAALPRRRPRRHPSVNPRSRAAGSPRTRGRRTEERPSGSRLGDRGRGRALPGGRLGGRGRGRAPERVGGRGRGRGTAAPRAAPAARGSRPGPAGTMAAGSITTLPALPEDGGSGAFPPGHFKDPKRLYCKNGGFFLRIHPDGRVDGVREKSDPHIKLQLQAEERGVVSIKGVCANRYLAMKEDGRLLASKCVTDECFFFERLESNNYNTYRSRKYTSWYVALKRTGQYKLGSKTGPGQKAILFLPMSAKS

[7] = mitochondrial membrane potential change in A549 cells, profiling panel, cell-based, JC-1 fluorescence, basal, 24 h, 100 nL (AID 1138); conditions: higher = more signal;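 note: A549 lung adenocarcinoma cells under basal conditions with no added stimulus; test concentration not given here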
Lefty1 = Lefty1 binders on small-molecule microarrays, primary screen, biochemical, small-molecule microarray, 635/667 nm fluorescence (AID 1139); conditions: small-molecule microarray binding, fluorescence 635/667; higher = more signal
[8] = tested on: wheat germ agglutinin (Triticum aestivum), Alexa647-labelled; experiment: wheat germ agglutinin binders on compound microarrays, profiling panel, artefact control for SMM control-protein annotation, biochemical, small-molecule microarray, 635/667 nm fluorescence (AID 1140); conditions: WGA-A647 binding, 635 nm fluorescence, higher = more signal;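 note: score merges 667 nm feature emission with signal to noise over triplicate slides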
[9] = molecular target: Luciferin 4-monooxygenase (Photinus pyralis) (UniProt P08659); experiment: firefly luciferase enzyme inhibitors, primary screen, biochemical, luminescence, purified enzyme, 2006 set (AID 1141); conditions: SteadyGlo luminescence, 30 min, higher = more signal, called active from +8 up or from −8 down;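 note: cell-free assay with purified firefly luciferase at 100 ng per well in PBS; test concentration not given here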
Luciferin 4-monooxygenase (Photinus pyralis), sequence (P08659 whole entry, looked up): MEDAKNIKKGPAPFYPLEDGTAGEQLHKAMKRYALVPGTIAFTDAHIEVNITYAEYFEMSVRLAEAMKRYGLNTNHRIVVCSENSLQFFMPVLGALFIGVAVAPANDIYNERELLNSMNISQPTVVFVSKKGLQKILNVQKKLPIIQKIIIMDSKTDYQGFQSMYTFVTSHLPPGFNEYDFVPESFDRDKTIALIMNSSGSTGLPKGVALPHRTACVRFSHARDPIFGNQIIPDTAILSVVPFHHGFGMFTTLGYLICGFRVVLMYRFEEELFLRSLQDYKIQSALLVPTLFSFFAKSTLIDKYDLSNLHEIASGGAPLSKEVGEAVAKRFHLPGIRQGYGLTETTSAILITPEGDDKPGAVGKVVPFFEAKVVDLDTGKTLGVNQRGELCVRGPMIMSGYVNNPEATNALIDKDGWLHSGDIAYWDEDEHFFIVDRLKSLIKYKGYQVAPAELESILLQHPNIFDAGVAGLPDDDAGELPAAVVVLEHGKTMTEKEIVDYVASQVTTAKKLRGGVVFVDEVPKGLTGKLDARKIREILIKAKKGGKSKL

Compound | composite z-score [1] | composite z-score [2] | composite z-score [3] | composite z-score [4] | composite z-score [5] | composite z-score [6] | z-score [7] | composite z-score (Lefty1) | composite z-score [8] | z-score [9]
CC(C)c1ccc(NN2C(C(O)C(c3ccccc3)c3ccccc3)C=CC3C(=O)N(c4ccccc4)C(=O)C32)cc1 (stereo not given) | 0.49 | 1.2 | 0.496 | 0.975 | 1.13 | 0.388 | -1.24 | 0.343 | 0.919 | -0.78 (inactive)
C#CCNC(=O)[C@H](Cc1ccccc1)NC(=O)CCC(=O)O | -1.08 | -0.912 | -0.318 | -1.74 | -1.69 | -0.246 | -0.68 | -0.804 | -1.19 | 0.0223 (inactive)
C=C(/C(=C/C[C@@H](OC(C)=O)c1ccc(OCCO)cc1)c1cnc2ccccc2c1)C(C)C | 0.204 | 0.408 | 0.166 | -0.59 | 1.1 | 0.757 | 1.04 | 0.806 | 0.983 | -1.6 (inactive)
CC(=O)NCCCC[C@@H]1NC(=O)[C@@H]2C[C@H](C(=O)NCCCCCCNC(=O)CS)[C@H](c3cccc(OCCO)c3)N2C1=O | 1.23 | 1.1 | 0.314 | -0.917 | 1.24 | 1.59 | 0.488 | 0.574 | 0.379 | -0.242 (inactive)
CC(=O)NCCCC[C@@H]1NC(=O)[C@@H]2C[C@H](C(=O)NCCCCN(C)C)[C@H](c3cccc(OCCO)c3)N2C1=O | 0.605 | -0.158 | -0.208 | -0.908 | 1.21 | 1.08 | -0.446 | 0.471 | -0.159 | 0.603 (inactive)
COc1ccc([Si](C)(C)[C@H]2[C@H](CCO)O[C@@]3(C(=O)N(C)c4c(Br)cc(C)cc43)[C@@H]2C)cc1 | 0.494 | 0.969 | 0.295 | 0.15 | 0.675 | 0.425 | -1.69 | 0.486 | 0.773 | 0.481 (inactive)
CCCC[C@@H]1C[C@H]1[C@@H](NC(=O)c1ccco1)c1ccc(C(=O)OC)cc1 | -0.499 | 0.149 | 0.214 | 0.0507 | -0.943 | -1.42 | -0.814 | -0.431 | 0.586 | 1.94 (inactive)
COC(=O)c1c(CC[C@@H](CO)NC(=O)N[C@H](Cn2cc(Cc3ccccc3)nn2)C(C)C)oc(C(C)=O)c1C(=O)OC | 0.583 | 0.641 | -0.0225 | 0.519 | 1.29 | 1.51 | 0.0865 | 1.24 | 0.261 | -0.0001 (inactive)
O=C1OCCC/C=C\[C@H]2OC34C=CCN(Cn5nnc6ccccc65)C(=O)[C@H]3N(CCO)C(=O)[C@@H]4C12 (stereo not given in full) | 0.893 | -0.318 | -0.344 | -1.27 | -0.481 | -1.36 | -0.438 | -0.368 | 0.556 | 1.27 (inactive)
COc1cc(CO)cc(I)c1O[C@H]1C=C(C(=O)NCCO)C[C@@H](N(CCN2CCOCC2)C(=O)C2CCOC2)[C@@H]1O (stereo not given in full) | -0.504 | -0.233 | -0.508 | 0.651 | 0.581 | 0.675 | 1.86 | 0.792 | -0.201 | -1.13 (inactive)
COCCCNC(=O)[C@@]1(Cc2ccccc2N=[N+]=[N-])N=C(c2ccc(OCCCO)cc2)O[C@H]1c1ccccc1N=[N+]=[N-] | 1.73 | 1.22 | 0.912 | 0.849 | 1.25 | 0.836 | 0.332 | -0.0542 | 1.02 | -3.37 (inactive)
O=C1O[C@H](c2ccccc2)[C@H](c2ccccc2)N2[C@H]1[C@@H](C(=O)Nc1nc3ccccc3s1)[C@]1(C(=O)Nc3ccc(C#CC4(O)CCCCCC4)cc31)[C@H]2c1ccc(OCCO)cc1 | 2 | 1.14 | 0.429 | 0.976 | 1.43 | 1.39 | -2.27 | 1.05 | 0.921 | -2.79 (inactive)
C=CCNC(=O)[C@H]1[C@@H]2C(=O)O[C@@H](c3ccccc3)[C@@H](c3ccccc3)N2[C@@H](c2ccc(OCCO)cc2)[C@]12C(=O)N(C(=O)OCCOC)c1ccccc12 | 2.75 | 1.25 | 0.389 | 0.962 | 1.33 | 1.53 | -0.134 | 0.807 | 0.789 | 0.122 (inactive)
CN(C)CCCCCCNC(=O)[C@@H]1C[C@@H]2C(=O)N[C@@H](CCCCN)C(=O)N2[C@@H]1c1cccc(OCCO)c1 | 3.24 | 1.31 | 2.31 | 1.01 | 1.45 | 1.59 | 1.08 | 1.66 | 1.62 | -1.61 (inactive)
COc1cc2c(cc1OC)CN(C(=O)[C@H]1[C@@H]3C(=O)O[C@@H](c4ccccc4)[C@@H](c4ccccc4)N3[C@@H](c3ccc(O)cc3)[C@]13C(=O)Nc1ccc(C#CC4=CCCCC4)cc13)CC2 | 2.11 | 1.19 | -0.0164 | 0.666 | 1.22 | 0.86 | 0.0961 | 1.2 | 1.12 | -1.1 (inactive)
COC(=O)[C@@]1(Cc2ccc(F)cc2)[C@@H]2[C@@H](CC(=O)[C@H]2CC(=O)C(=O)N(C)C)CN1C(=O)c1ccccc1 | 1.49 | 1.24 | 0.138 | 1.01 | 0.959 | -0.213 | 0.432 | -0.198 | 1.22 | 1.28 (inactive)
COC(=O)C(CC#Cc1ccc2c(c1)[C@]1(C(=O)N2)[C@H](C(=O)O)[C@H]2C(=O)O[C@H](c3ccccc3)[C@H](c3ccccc3)N2[C@@H]1c1ccc(O)cc1)C(=O)OC | 1.54 | -0.133 | -0.13 | -0.422 | -0.0501 | -0.328 | -0.573 | -0.574 | -0.163 | 0.217 (inactive)
